Test results from the supplement of paper PMC11732987, “Enantioselective OTUD7B fragment discovery through chemoproteomics screening and high-throughput optimisation” (Communications Chemistry, 2025).

Assays:
Experiment in all cases: log2 ratio of Biotin-Ahx-Ub-VS probe labelling (fragment/DMSO); higher = less target engagement (more negative = stronger competition), active = hit call of the paper (q ≤ 0.05, log2 ratio ≤ -1)
Settings in all cases: compound concentration: 200 uM; treatment time: 3 h
[1] = molecular target: USP34 (UniProt Q70CQ2)
USP34, sequence (Q70CQ2 whole entry, the tested form may be a part): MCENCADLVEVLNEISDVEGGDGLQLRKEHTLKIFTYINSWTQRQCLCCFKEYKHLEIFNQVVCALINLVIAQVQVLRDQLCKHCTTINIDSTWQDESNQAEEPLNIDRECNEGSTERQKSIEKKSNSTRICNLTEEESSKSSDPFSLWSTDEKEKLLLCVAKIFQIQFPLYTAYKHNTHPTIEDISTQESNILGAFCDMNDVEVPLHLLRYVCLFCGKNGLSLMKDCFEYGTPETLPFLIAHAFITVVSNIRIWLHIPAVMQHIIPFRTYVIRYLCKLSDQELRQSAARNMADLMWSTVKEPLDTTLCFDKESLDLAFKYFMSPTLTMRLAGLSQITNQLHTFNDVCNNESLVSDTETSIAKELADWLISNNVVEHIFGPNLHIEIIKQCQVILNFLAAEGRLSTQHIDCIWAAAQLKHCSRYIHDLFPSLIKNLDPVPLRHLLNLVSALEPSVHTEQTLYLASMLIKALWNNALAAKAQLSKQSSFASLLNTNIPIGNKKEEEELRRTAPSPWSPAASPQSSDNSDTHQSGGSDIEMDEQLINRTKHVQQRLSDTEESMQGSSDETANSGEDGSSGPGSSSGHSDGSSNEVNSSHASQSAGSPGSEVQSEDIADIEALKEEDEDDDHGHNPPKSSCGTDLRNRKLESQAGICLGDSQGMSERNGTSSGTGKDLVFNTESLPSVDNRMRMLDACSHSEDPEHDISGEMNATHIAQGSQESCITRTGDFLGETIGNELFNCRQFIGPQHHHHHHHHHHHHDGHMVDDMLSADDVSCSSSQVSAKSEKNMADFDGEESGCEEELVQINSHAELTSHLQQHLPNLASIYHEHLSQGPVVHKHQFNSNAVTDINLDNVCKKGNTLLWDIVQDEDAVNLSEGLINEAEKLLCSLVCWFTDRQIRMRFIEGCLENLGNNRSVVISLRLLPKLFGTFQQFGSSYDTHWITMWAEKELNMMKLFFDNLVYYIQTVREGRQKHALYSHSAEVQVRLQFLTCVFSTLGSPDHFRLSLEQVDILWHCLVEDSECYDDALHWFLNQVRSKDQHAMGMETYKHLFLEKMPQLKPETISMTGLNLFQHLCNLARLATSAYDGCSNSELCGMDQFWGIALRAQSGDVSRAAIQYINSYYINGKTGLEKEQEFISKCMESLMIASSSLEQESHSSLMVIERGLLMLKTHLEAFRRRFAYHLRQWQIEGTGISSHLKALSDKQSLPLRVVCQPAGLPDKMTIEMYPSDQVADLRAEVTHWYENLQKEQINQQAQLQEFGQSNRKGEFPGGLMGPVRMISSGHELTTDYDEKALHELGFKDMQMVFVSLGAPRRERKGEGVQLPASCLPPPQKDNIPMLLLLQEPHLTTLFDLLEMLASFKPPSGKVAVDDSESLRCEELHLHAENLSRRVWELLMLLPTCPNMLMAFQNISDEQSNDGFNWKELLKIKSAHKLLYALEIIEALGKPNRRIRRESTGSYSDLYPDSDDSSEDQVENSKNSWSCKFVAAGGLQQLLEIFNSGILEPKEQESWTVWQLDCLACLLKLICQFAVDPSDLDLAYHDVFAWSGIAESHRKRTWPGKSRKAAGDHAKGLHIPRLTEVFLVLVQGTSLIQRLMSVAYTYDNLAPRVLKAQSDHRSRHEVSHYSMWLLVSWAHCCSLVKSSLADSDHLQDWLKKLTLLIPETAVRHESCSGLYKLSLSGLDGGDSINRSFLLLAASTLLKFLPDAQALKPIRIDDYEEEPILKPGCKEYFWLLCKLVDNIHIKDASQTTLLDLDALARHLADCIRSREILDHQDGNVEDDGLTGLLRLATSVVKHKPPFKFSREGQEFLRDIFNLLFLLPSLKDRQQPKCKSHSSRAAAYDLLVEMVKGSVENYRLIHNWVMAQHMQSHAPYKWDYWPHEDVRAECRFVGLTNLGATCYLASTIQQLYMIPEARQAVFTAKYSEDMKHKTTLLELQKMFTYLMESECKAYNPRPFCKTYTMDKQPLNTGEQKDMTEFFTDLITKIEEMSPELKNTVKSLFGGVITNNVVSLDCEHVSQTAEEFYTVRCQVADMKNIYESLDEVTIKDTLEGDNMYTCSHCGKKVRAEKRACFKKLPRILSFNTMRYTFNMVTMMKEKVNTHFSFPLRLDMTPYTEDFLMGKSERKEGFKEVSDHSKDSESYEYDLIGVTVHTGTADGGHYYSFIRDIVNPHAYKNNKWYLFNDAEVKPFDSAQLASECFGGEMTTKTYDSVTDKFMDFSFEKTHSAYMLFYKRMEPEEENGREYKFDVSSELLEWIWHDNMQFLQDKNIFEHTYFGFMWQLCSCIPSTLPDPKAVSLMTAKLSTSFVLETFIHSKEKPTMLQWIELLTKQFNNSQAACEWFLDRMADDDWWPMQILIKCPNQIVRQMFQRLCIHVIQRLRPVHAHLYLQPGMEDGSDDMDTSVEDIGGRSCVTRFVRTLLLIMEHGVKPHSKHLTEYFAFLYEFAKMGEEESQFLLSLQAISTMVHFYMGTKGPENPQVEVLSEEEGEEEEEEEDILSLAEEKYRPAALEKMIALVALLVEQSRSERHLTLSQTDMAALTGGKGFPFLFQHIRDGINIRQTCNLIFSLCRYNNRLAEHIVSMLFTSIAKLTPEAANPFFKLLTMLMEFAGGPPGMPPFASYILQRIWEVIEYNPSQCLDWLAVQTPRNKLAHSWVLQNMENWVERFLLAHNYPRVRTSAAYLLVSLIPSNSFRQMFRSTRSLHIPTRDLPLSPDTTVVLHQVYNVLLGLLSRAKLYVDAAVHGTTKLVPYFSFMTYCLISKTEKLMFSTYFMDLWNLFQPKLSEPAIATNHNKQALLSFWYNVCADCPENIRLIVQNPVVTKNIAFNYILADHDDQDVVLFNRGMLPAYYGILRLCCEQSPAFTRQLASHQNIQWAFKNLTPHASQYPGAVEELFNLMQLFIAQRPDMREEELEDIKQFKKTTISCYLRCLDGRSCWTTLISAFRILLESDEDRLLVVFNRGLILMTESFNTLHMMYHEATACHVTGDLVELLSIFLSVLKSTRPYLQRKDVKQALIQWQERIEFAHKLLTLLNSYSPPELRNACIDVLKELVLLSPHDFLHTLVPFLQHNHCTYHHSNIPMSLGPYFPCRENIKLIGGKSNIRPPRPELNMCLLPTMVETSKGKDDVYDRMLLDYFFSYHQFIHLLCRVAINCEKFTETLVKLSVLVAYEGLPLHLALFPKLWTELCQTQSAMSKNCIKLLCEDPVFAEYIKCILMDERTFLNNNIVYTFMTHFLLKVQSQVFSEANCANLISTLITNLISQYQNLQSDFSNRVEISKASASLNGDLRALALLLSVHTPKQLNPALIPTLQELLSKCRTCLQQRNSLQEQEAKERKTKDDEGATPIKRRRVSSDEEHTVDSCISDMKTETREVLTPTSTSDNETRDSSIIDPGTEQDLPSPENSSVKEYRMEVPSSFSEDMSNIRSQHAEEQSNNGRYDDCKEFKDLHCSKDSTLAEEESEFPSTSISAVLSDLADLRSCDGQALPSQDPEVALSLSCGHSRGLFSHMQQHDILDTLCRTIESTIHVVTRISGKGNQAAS
Method in brief: (§1)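 Values give the average log2 ratio of fragment to vehicle, assessed by unpaired t-test on global-median-normalised Spectronaut label-free quantities. Proteins needed ≥2 unique peptides. HEK293T lysate (495 µg per sample) was treated in triplicate with fragment at 200 µM or vehicle for 3 h and then with Biotin-Ahx-Ub-VS at 0.5 µM final for 1 h. Labelled DUBs were NeutrAvidin-enriched, digested and run by diaPASEF LC-MS/MS.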

[2] = molecular target: T1, USP36 (UniProt Q9P275)
T1 sequence (whole entry): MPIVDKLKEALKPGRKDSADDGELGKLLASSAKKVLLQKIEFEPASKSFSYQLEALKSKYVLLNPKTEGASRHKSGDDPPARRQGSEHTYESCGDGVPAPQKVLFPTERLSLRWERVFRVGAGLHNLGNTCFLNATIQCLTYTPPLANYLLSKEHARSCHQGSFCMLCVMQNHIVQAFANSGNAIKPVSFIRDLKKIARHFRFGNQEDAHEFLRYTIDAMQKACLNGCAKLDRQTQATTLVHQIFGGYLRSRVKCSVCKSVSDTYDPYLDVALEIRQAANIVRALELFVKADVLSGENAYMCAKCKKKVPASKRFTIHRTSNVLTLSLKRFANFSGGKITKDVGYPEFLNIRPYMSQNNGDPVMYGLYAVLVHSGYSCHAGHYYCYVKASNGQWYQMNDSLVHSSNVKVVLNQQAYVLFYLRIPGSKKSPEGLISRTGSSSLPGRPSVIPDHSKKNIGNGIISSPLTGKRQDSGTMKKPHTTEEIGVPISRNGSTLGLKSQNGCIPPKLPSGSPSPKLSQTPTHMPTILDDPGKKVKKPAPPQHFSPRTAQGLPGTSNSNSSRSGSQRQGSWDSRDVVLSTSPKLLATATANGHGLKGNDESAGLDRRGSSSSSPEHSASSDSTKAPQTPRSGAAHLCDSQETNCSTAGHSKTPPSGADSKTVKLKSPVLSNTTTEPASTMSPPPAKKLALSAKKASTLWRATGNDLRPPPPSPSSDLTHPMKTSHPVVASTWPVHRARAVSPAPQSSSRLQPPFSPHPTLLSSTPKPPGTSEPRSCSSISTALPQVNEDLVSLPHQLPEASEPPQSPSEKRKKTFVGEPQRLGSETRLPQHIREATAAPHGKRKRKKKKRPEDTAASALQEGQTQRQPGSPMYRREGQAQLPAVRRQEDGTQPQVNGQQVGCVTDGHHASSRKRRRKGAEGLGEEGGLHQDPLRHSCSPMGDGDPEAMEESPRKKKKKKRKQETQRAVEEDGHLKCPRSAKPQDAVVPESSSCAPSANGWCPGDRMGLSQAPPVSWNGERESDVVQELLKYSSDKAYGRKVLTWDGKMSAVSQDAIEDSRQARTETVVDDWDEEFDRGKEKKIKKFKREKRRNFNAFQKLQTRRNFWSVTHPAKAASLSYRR
Method in brief: as §1

[3] = molecular target: T2, USP38 (UniProt Q8NB14)
T2 sequence (whole entry): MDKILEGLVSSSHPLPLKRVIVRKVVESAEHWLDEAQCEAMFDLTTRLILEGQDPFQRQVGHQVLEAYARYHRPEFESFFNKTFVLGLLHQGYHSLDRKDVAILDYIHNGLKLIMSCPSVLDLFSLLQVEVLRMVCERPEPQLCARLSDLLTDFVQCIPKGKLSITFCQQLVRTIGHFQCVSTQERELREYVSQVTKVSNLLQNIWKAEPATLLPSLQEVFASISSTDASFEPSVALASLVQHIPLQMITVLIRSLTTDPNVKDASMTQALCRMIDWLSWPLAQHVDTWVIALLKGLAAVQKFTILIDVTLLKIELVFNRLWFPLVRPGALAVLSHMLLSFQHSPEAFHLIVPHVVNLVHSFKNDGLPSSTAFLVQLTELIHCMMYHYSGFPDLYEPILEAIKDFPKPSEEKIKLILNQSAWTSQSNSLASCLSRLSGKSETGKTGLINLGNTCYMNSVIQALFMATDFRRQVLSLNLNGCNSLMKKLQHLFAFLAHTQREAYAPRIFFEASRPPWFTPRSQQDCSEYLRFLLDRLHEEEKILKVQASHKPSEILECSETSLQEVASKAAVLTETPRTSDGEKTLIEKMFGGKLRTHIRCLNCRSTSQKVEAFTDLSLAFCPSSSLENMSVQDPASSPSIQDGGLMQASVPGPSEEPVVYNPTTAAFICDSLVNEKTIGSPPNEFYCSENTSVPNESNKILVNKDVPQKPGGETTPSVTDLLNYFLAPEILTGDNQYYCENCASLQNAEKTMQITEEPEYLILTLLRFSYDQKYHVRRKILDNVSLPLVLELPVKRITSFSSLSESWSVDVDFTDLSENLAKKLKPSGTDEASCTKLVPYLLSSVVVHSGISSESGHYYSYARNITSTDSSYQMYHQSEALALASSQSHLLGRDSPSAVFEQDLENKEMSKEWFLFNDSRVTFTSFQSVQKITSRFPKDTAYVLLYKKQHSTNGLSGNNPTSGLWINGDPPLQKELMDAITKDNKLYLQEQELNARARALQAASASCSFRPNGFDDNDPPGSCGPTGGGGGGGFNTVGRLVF
Method in brief: as §1

[4] = molecular target: T3, USP39 (UniProt Q53GS9)
T3 sequence (whole entry): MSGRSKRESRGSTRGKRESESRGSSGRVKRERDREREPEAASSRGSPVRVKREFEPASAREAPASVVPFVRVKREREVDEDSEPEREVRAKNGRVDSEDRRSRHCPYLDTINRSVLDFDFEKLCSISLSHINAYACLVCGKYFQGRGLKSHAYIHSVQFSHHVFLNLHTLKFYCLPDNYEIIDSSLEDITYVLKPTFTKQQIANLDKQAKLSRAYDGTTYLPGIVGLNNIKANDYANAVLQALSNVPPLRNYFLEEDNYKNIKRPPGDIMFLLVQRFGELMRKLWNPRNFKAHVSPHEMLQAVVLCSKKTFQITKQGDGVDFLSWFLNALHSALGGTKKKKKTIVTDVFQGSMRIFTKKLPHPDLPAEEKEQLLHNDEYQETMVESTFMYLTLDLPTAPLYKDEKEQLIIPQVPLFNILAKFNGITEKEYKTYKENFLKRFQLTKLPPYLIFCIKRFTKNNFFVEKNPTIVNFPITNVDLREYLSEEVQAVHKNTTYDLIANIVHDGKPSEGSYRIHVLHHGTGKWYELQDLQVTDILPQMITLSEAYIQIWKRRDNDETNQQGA
Method in brief: as §1

[5] = molecular target: T4, USP4 (UniProt Q13107)
T4 sequence (whole entry): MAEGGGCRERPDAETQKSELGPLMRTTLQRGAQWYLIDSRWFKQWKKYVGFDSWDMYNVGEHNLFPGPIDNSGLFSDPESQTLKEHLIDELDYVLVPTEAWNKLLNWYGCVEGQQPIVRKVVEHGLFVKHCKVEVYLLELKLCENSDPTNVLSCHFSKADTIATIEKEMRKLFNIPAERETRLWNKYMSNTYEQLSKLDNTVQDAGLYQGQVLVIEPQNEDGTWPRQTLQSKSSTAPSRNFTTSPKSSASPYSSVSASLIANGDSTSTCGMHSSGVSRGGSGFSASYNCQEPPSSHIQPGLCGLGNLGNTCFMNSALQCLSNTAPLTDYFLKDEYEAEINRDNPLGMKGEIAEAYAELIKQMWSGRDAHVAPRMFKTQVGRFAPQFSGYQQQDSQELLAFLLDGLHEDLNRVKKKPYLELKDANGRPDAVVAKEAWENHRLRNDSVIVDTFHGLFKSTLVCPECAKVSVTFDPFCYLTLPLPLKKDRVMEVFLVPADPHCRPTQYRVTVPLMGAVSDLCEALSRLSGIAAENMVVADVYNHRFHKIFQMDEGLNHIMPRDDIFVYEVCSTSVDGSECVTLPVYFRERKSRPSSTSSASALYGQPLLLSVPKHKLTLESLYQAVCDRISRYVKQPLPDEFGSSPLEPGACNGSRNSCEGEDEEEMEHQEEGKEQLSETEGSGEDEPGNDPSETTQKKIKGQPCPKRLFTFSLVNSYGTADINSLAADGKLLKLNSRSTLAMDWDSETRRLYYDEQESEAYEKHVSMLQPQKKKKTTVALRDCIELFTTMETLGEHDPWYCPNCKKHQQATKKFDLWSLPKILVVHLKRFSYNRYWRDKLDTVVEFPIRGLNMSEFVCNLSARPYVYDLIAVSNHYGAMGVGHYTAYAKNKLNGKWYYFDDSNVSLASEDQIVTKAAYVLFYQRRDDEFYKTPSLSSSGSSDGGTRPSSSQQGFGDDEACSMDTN
Method in brief: as §1

Measured: log2 ratio of Biotin-Ahx-Ub-VS probe labelling

CN(C(=O)CCl)c1nc2ccccc2s1
inactive: [1] -0.279 | [2] -0.0441 | [3] -0.124 | [4] 0.31 | [5] 0.161
